# About 130 (0.14%) of roughly 91,000 compounds were called active. Entries that show only a call come without a potency. About 3% were inconclusive and are not listed. The call rests on the fitted dose curve; in most records, active means well fitted inhibition curve with a large enough effect; inconclusive means small, poorly fitted or top-dose-only effect; inactive means flat fitted curve, though single readings scatter. This excerpt belongs to a sample that is enriched for actives.
# System: Uracil-DNA glycosylase
# Test: Primary qHTS assay for inhibitors of Activation Induced Cytidine Deaminase (AID): UDG Counterscreen signal; further: nearly all actives have a fitted effect of over 65% in size
# Conditions: FRET deamination/UDG coupled assay, UDG read, 4 h; series mostly up to 115 µM
# From the text: Assay Provider (PI) Patricia Gearhart Ph.D.
# National Institute on Aging
# National Institute of Health (NIH), Bethesda, MD
# Assay Provider (PI) Rahul Kohli Ph.D.
# Perelman School of Medicine
# University of Pennsylvania, Philadelphia, PA
# Activation-Induced Deaminase (AID) is a cytosine deaminase which converts cytosine into uracil within stretches of ssDNA. The presence of uracil in DNA initiates a cascade of mutagenic DNA repair to introduce point mutations and DNA double strand breaks. Specific targeting of AID to the immunoglobulin heavy chain loci (Igh) promotes mutagenesis in the antibody variable region for somatic hypermutation (SHM) or switch regions leading to class switch recombination (CSR). However, AID also plays a role in accumulating unnecessary mutations across the genome. Mis-targeting of AID results in the initiation of tumor development and leads to greater drug resistance among cancer cells when continually expressed. To identify an AID inhibitor, a small molecule library will be screened in collaboration with NCATS core facility at NIH. To confirm biological function, inhibitors will be examined in an in vitro murine B-cell activation assay and subsequent secondary validation screens. Top molecules will be further screened to identify inhibitory efficacy against a wild type primary splenocytes assay. Using these approaches, we hope to identify a small molecule with great efficacy and low toxicity for use as a molecular probe to further characterize AID's intricacies, or even as a therapeutic.
# A FRET based analysis of cytosine deamination, was developed to identify potential inhibitors of AID catalytic activity. This screen has two signal output, Read 1 evaluates the AID inhibition response. The second readout (Read 2) evaluates UDG response and is uses as a counterscreen to exclude false positive inhibitors. Inhibition in AID and inactivity in the UDG signal is the desired outcome for this assay.
# SEQUENCE No. (e.g., 1, 2, 3, etc.); […] (e.g., Cells, Incubation, Reagent, etc.); VALUE; DESCRIPTION
# 1a; Reagent; 3 uL; [4/3x] 1 uM AID/2.67 U/mL UDG
# 1b; Reagent; 3 uL; 2 U/mL UDG
# 1c; Reagent; 3 uL; 1 uM AID
# 2a; Compound; 46 nL; Follow-up plates (0.64 uM - 10 mM)
# 2b; Control; 46 nL; ATA ([…] - 10 mM)
# 3; Time; 10 min; incubation at room temperature
# 5; Time; 4 hr; incubation at room temperature
# 6; Reagent; 4 uL; [2x] 250 mM NaOH
# 7; Time; 15 sec; centrifuge at 1000 rpm
# 8; Time; 30 min; incubation at room temperature
# 9a; Detection; fluorescence (Read 1: AID); EnVision (PerkinElmer) plate reader, 540 excitation and 590 emission filters
# 9b; Detection; fluorescence (Read 2: UDG); EnVision (PerkinElmer) plate reader, 560 excitation and 665 emission filters
# NOTES (numbers refer to sequence above)
# 1a; Reagents were dispensed in a medium-binding black solid-bottom Greiner plates (789176F) using a BioRptr liquid dispenser. Dispense 3 uL of [4/3x] 1 uM AID (provided by Kohli lab) and [4/3x] 2 U/mL UDG (NEB M0280L) into columns 1, 2, 5 to 48.
# 1b; Dispense 3 uL of [4/3x] 2 U/mL UDG into column 3.
# 1c; Dispense 3 uL of [4/3x] 1 uM AID into column 4.
# 2a; Compound (7-points [uM] (0.64; 3.2; 16; 80; 400; 2,000; 10,000; 20,000) double pin-transferred (Dip Factor = 2) using the Kalypsys (Wako USA) pintool equipped with a 1536 pinhead for a final concentration range of 7.32 nM - 114 uM.
# 2b; 10 mM Aurintricarboxylic Acid (Sigma A1895) (ATA, 8-point, n = 2, 1:2.5 dilution in column 2) double pin-transferred (Dip Factor = 2) using the Kalypsys (Wako USA) pintool equipped with a 1536 pinhead for a [final] range of 186 nM - 114 uM.
# 3; Room temperature incubation.
# 4; Dispense 1 uL of substrate mixture from the Kohli lab [4x] […] DJC20 and [4x] 250 nM DJC23 into columns 1 to 48 .
# 5; Room temperature incubation.
# 6; Dispense 4 uL of substrate mixture [2x] 250 mM NaOH into columns 1 to 48.
# 7; Centrifugation step to remove bubbles.
# 8; Room temperature incubation
# 9a; Fluorescence signal (column label AID) was read using the EnVision plate reader. […]
# Potency means the concentration at half of the fitted maximal effect.
row,SMILES,Potency
1,COc1ccc(N(CC(=O)N2CCN(C)CC2)S(=O)(=O)c2ccccc2)cc1Cl,inactive
2,Cc1ccc(-c2cnc3ccccc3n2)c(C)c1,inactive
3,COc1ccc(NS(=O)(=O)c2cc3c4c(c2)CC(=O)N4CCC3)cc1Cl,89.1 µM (active)
4,CCCCNc1nc2c(c(=O)[nH]c(=O)n2C)n1CC(O)COC(C)C (stereo unspecified),inactive
5,CC(C)=CC(=O)Nc1ccccc1SC1CCCC1,inactive
6,Cc1cccc(NS(=O)(=O)c2ccc(C)c(C(=O)NCC(c3ccccc3)N(C)C)c2)c1 (stereo unspecified),inactive
7,CN(Cc1ccsc1)C(=O)CCc1cccs1,inactive
8,CC(C)(C)C(=O)NCC(=O)O,inactive
9,CC(=O)N(Cc1ccc2[nH]ccc2c1)C1CC1,inactive
10,Cc1ccc(C(CNC(=O)c2cc(-c3ccccc3)on2)N2CCC(C)CC2)o1 (stereo unspecified),inactive
11,CC(OC(=O)c1cc(=O)c2ccccc2o1)C(=O)Nc1cc(C(F)(F)F)ccc1Cl (stereo unspecified),inactive
12,CC(C)(C)C(=O)NCCCC(=O)NCc1cccnc1,inactive
13,Cc1cccc(N(CCC(N)=O)C(=O)c2ccc(C#N)cc2)c1,inactive
14,COc1ccc(Cl)cc1COc1ccccc1C#N,inactive
15,CC1CCN(C(=O)CSc2nnc(-c3ccco3)n2N)CC1,inactive
16,CCCCC(CC)CNc1ncnc2sccc12 (stereo unspecified),inactive
17,C/C(=N/Nc1ccnc2cc(Cl)ccc12)c1cccc(N)c1,inactive
18,O=S(=O)(CCN1CCN(c2cnccn2)CC1)c1ccccc1,inactive
19,CCc1ccc(Sc2cc(C(=O)NC3CCCC3)c3ccccc3n2)cc1,inactive
20,COC(=O)c1c(C)[nH]c(C(=O)CSc2nncs2)c1C,inactive
21,COc1ccccc1C(=O)Nc1ccc(O)c(-c2nc3ccccc3o2)c1,inactive
22,COc1cc(CNC(=O)C(C)Oc2ccccc2)ccn1 (stereo unspecified),inactive

row,SMILES,Potency
1,COc1ccccc1Oc1c(C)oc2cc(OC(=O)c3ccc4c(c3)OCO4)ccc2c1=O,inactive
2,Cc1cn2c(=O)cc(COC(=O)COc3ccccc3)nc2s1,inactive
3,COc1ccc(CCN2CNc3c(c(=O)[nH]c(=O)n3-c3ccccc3Cl)C2)cc1OC,inactive
4,Cc1ccc(C(=O)N2CCCc3cc(C(=O)NCCC(C)C)ccc32)cc1,inactive
5,Cc1ccc(CNC(=O)c2ccc(=O)[nH]c2)s1,inactive
6,COc1cccc(NC(=O)C2(C#N)CCCC2)c1,inactive
7,O=[N+]([O-])c1cc(S(=O)(=O)Nc2ccccc2NS(=O)(=O)c2cccs2)ccc1Cl,inactive
8,CC(C)c1cccc(C(C)C)c1-n1ccnc1,inactive
9,Cc1ccccc1NC(=O)/C(C#N)=C/c1ccc(OC(=O)c2ccccc2)cc1,inactive
10,Cc1csc(CNC(=O)c2cnccn2)n1,inactive
11,CC(=O)c1c(C)[nH]c(C(=O)OCC(=O)Nc2ccc(Br)c(C)c2)c1C,inactive
12,CCN(C(=O)COc1ncnc2c(Cl)cc(Cl)cc12)c1ccccc1,inactive
13,CCCCc1c/c(=N\O)oc2cc3occ(C)c3cc12,inactive
14,Cc1ccc(C)c(S(=O)(=O)N2CCN(C(=O)CCc3ncc(-c4ccc(F)cc4F)o3)CC2)c1,inactive
15,O=C(Nc1cc(C(F)(F)F)ccc1Cl)c1c(F)cccc1F,inactive
16,COc1ccc(NS(=O)(=O)c2ccc(N3C(=O)C(C)CS3(=O)=O)cc2)cc1Cl (stereo unspecified),inactive
17,C/C(=N\NC(=O)C1CC1c1ccccc1)c1ccc(C)c(C)c1 (stereo unspecified),inactive
18,Cc1c(-c2ccccc2)[o+]c2ccccc2c1C#Cc1ccccc1,inactive
19,Cc1ccc2c(COC(=O)C3CCCO3)cc(=O)oc2c1C (stereo unspecified),inactive
20,CCCn1nc(C(=O)OCC(N)=O)c2ccccc2c1=O,inactive
21,COc1cccc2cc(/C=C(/C#N)c3nc4ccccc4[nH]3)oc12,inactive
22,O=C(CCc1c[nH]c2ccccc12)N1CC=C(c2ccccc2)CC1,inactive

row,SMILES,Potency
1,Cc1[nH]c2ccccc2c1C(=O)C(C)Sc1nnnn1C1CCCC1 (stereo unspecified),inactive
2,CCc1nnc(SCC(=O)Nc2ccc(Cl)c(Cl)c2)n1-n1cccc1,inactive
3,Cc1cccc(C(=O)Nc2ccc3nsnc3c2)c1,inactive
4,O=C(CCC1CCCC1)NCCc1cccnc1,inactive
5,O=C(c1ccc2c(c1)N(Cc1ccccc1)C(=O)c1ccccc1S2=O)N1CCC2(CC1)OCCO2 (stereo unspecified),inactive
6,O=C(CSc1nc2ccccc2nc1Cc1ccccc1)N1CCCCC1,inactive
7,CC(=O)c1ccc2[nH]c(C(=O)O)cc2c1,inactive
8,CCOc1cc(C#N)ccc1OC(C)C(=O)c1ccc(OC)cc1 (stereo unspecified),inactive
9,CCC(CC)C(=O)Nc1cccc(F)c1,inactive
10,CSc1ccc(Cl)c(C(=O)Nc2ccc(F)c(F)c2)c1,inactive
11,O=C(O)c1ccc(CSc2cccc(Cl)c2)cc1,inactive
12,CCCCc1cnc2c(c1SCC(=O)NCC1CCCO1)c(=O)n(C)c(=O)n2C (stereo unspecified),inactive
13,FC(F)(F)c1cccc(Oc2ncnc3sc(-c4ccccc4)cc23)c1,inactive
14,COc1ccc(C(=O)Oc2ccc(Cl)cc2C)c(OC)c1,inactive
15,CC(c1nc(C(C)(C)C)no1)N(C)Cc1ccc2c(c1)OCO2 (stereo unspecified),inactive
16,Cc1ccccc1C(=O)c1cc2ccccc2o1,inactive
17,OC(Cc1c[nH]c2ccccc12)(c1ccccc1)c1ccccc1,inactive
18,COc1cc(SC)ccc1C(=O)Oc1cccc(F)c1,inactive
19,Cc1scc(C(=O)NCCC2=CCCCC2)c1C,inactive
20,CCN(CC)S(=O)(=O)c1ccc([N+](=O)[O-])cc1,inactive
21,Cc1ccc(C)c(OCc2ccc(-c3nc(C#N)c(NC(C)C)o3)o2)c1,70.8 µM (active)
22,Cc1ccc2cccc(NC(=O)c3ccccc3C)c2n1,inactive

row,SMILES,Potency
1,C/C=C/Cn1c(=O)c2c(nc(-n3nc(C)cc3C)n2CC)n(C)c1=O,inactive
2,Cn1nc(C(=O)Nc2ccc(C(F)(F)F)cc2)c2ccccc2c1=O,inactive
3,NS(=O)(=O)c1ccc(CCNc2ncnc3c2cnn3-c2ccccc2Cl)cc1,inactive
4,N#C/C(=C/c1ccccc1OC(F)F)c1nc2cc(C(F)(F)F)ccc2s1,inactive
5,Oc1ccc(Cl)cc1C=NCc1ccc(F)cc1Cl,inactive
6,O=C(O)C(Sc1ccc2ccccc2n1)c1ccccc1 (stereo unspecified),inactive
7,Cc1cnc(NC(=O)c2nc(C)n(-c3ccc(Cl)cc3)n2)s1,inactive
8,O=C(CCc1cccs1)NCC1CC1,inactive
9,COc1cc(/C=N/O)ccc1O,inactive
10,COCC(=O)N(Cc1cccs1)C1CC1,inactive
11,Fc1ccc(/C=N/N=C/c2ccc(F)cc2F)c(F)c1,inactive
12,CC(C)Cc1nc(NCc2ccncc2)c(C#N)c2c1CCCC2,inactive
13,Cn1c(=O)c2c(ncn2CC(=O)OCc2ccccc2F)n(C)c1=O,inactive
14,CCCCn1c(=O)[nH]c(=O)c2c1nc(COC(=O)c1cc(C)ccc1C)n2CCC,inactive
15,COc1ccc2c(c1)c(N1CCCC1=O)c(C(=O)Nc1ccc(OC)c(Cl)c1)n2C,inactive
16,Nc1ccc(C(=O)O)cn1,inactive
17,CCc1nn2c(=O)cc(CN3CCCCC3C)nc2s1 (stereo unspecified),inactive
18,COc1cc(Br)cc2cc(-c3nc(-c4nonc4N)no3)c(=O)oc12,inactive
19,Fc1cccc(CSc2nnc(-c3ccccc3F)n2C2CC2)c1,inactive
20,CNc1c(NC(=O)Nc2ccccc2F)c(=O)oc2ccccc12,inactive

# From PubChem BioAssay AID1347430 (National Center for Advancing Translational Sciences (NCATS), 2020)
